Compound activity as filed in PubChem.
This is a sample that favours compounds with a hit; in the whole collection about 4.2% have one here.
YjeE inh: inhibitors of E. coli YjeE (TsaE) | P0AF67 | purified YjeE enzyme, qHTS inhibition assay | Potency, µM | actives 0.05% (n = 71,000)
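Fluorescence polarization of a BODIPY Texas Red–ADP probe (2 uM) bound to purified YjeE (10 uM) was read after 15 min room-temperature incubation with compounds. Loss of polarization marks inhibitors; ADP serves as titrated control.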
DNA Pol III inh: inhibitors of bacterial DNA polymerase III holoenzyme. reconstituted DNA polymerase III holoenzyme replication, biochemical. Potency, µM (doses to about 57.1 µM). actives 0.25% (n = 71,000). AID 603
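Reconstituted *E. coli* holoenzyme (0.35 nM Pol III, 1 nM beta, 154 nM SSB, 2 nM primase) was preincubated with compound for 15 min at RT. Synthesis on 1.4 nM ssM13Gori ran 35 min, then was stopped with PicoGreen/EDTA and read as dsDNA fluorescence.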
ALOX15 inhib: blocks human 15-lipoxygenase activity; purified 15hLO-1, xylenol orange hydroperoxide absorbance; Potency, µM (titrated, usually from 57.1 µM), hits mostly inhibitors; actives 1.4% (n = 74,000); AID 887; note: nearly all actives have a fitted effect of over 55% in size
Target sequence (P16050 whole entry, looked up): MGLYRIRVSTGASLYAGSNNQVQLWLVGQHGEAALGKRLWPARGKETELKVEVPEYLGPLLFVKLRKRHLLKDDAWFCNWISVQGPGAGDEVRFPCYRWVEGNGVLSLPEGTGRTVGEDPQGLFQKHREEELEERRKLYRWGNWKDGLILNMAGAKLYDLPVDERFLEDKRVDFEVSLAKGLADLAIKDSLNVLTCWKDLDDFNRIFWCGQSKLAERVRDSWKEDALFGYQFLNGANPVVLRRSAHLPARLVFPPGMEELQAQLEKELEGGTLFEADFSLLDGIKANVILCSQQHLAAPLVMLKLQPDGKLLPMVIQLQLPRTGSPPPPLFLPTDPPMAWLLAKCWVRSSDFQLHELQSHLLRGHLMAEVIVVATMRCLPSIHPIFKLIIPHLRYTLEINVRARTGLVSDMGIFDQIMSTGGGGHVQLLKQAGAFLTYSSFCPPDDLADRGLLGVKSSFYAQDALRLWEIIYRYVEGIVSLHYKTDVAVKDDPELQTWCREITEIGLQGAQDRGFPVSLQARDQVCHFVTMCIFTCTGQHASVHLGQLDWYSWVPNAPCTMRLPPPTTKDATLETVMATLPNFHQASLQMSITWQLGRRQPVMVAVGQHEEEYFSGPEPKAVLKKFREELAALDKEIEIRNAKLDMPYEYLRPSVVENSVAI
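Inhibition is scored from a chromogenic endpoint. After 15 min enzyme-compound contact, arachidonic acid (50 uM final) reacts 6 min with 40 nM 15hLO-1 at room temperature, then Fe-XO reagent is added for 30 min and absorbance ratio recorded.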
ERK AVP inh: blocks ERK signaling stimulated by vasopressin; HEK293-V1b, vasopressin-stimulated pERK AlphaScreen; Potency, µM (top dose mostly 57.5 µM), usual class: inhibitors; actives 0.99% (n = 72,000); AID 995; note: nearly all actives have a fitted effect of over 55% in size
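qHTS, compounds titrated on V1b-expressing HEK293 cells. Preincubation 30 min at 37C, vasopressin 25 nM for 5 min, lysis 10 min, bead incubation 5 hr at room temperature.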
Tau fil binding: binds recombinant human tau filaments; P10636; recombinant tau filaments, thioflavin S fluorescence, 15 h; filaments grown with octadecylsulfate alongside compound; Potency, µM (top dose mostly 57.1 µM); actives 2% (n = 71,000);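 note: actives lower thioflavin S fluorescence by blocking filaments or displacing dye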
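ThS-based fibril read: tau 1 uM final, inducer ODS 30 uM final, 37 C for 15 h, ex 450/em 510 nm.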
Hsp90 Hop PPI: changes Hsp90-Hop TPR2A binding signal, up or down | AlphaScreen TPR2A-His6 binding biotin-Hsp90 C-terminal peptide | Potency, µM (series often up to 57 µM) | actives 0.44% (n = 71,000) | AID 595; active = well fitted curve in either direction with a large enough effect; inconclusive = small, poorly fitted or top-dose-only effect, or another doubt
Hsp90-TPR2A inh: confirmation and counter-screen of Hsp90 TPR2A co-chaperone interaction disrupters | shares compounds with Hsp90 Hop PPI | AlphaScreen TPR2A-His6 / biotin-Hsp90 peptide binding | activity, negative = inhibition, % at 40 µM or 46 µM, hits read low | actives 100% (n = 45);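 active = compound lowering the Hsp90 and TPR2A binding signal, whether or not the linker counterscreen also flagged it as an artifact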
Of the large screens only hits and unclear results are named; the others gave an inactive call (follow-up assays come after a bar, where shown); ! = not confirmed by another sample. Unless noted, calls come from the whole dose curve; as a rule, active = well fitted curve in the direction sought with a large enough effect; inconclusive = small, poorly fitted or top-dose-only effect, or another doubt; inactive = no such curve, though single readings can be large; an effect the other way counts as inactive or inconclusive.

C#C[C@@]1(O)CC[C@@H]2[C@@H]3CCC4=CC(=O)CC[C@@]4(C)[C@H]3CC[C@]21C	none
CCCCC/C=C\C/C=C\C/C=C\C/C=C\CCCC(=O)Nc1ccc(O)cc1	ALOX15 inhib 0.251µM, Tau fil binding 31.6µM
N#CC1=C(N)Oc2n[nH]c(-c3cccs3)c2C1c1ccsc1 (stereo unspecified)	ALOX15 inhib 3.98µM, ERK AVP inh inconclusive, Hsp90 Hop PPI inconclusive
COc1ccc2[nH]cc(CCN)c2c1	none
Nc1cccc(C(F)(F)F)c1	none
CC1(C)N=C(N)N=C(N)N1c1cccc(C(=O)Nc2ccc(S(=O)(=O)F)cc2)c1	none
CCCCN1C(=O)NC(=O)C2(Cc3c(nc4c(C)cccn4c3=O)N3CCc4ccccc4C32)C1=O (stereo unspecified)	none
C=CCc1cc(OC)c2c(c1OC)OCO2	ALOX15 inhib 3.98µM (no result: YjeE inh, DNA Pol III inh, Tau fil binding, Hsp90 Hop PPI)
Cc1cc(O)c2c(c1)C(=O)c1cc(O)cc(O)c1C2=O	ALOX15 inhib inconclusive, ERK AVP inh inconclusive, Tau fil binding 2.51µM, Hsp90 Hop PPI 5.01µM!
CCCCC/C=C\C/C=C\C/C=C\C/C=C\CCCC(=O)NCC(=O)O	ALOX15 inhib 2.51µM
CC(C)(OO)c1ccccc1	ALOX15 inhib 0.126µM
O=C(Oc1ccccc1)N1CCC2(CC1)CCN(C(c1ccccc1)c1ccccc1)CC2	none
CC(C)n1cnc2c(C(=O)N[C@H]3CN4CCC3CC4)cc(Cl)cc21	Tau fil binding inconclusive
NNc1c(C(N)=O)c2c(N)ncnc2n1[C@@H]1O[C@H](CO)[C@@H](O)[C@@H]1O	none (no result: ALOX15 inhib, ERK AVP inh)
CCCCN1C(=O)NC(=O)C2(Cc3c(nc4ccccn4c3=O)N3CCc4ccccc4C32)C1=O (stereo unspecified)	ALOX15 inhib 20µM
[Cl][In]([Cl])[Cl]	YjeE inh inconclusive, DNA Pol III inh 31.6µM, ALOX15 inhib inconclusive
CC[C@H](C)C(=O)O[C@@H]1[C@H](O)[C@@H]2[C@H](CN3C[C@@H](C)CC[C@@H]3[C@@]2(C)O)[C@@H]2C[C@@]34O[C@@]5(O)[C@@H](OC(=O)[C@](C)(O)CC)CC[C@@]3(C)[C@H]5[C@H](OC(C)=O)[C@@H](OC(C)=O)[C@H]4[C@]12O	none
COc1ccc2[nH]c3c(c2c1)CCN=C3C	ALOX15 inhib inconclusive, Tau fil binding 2.51µM
COP(=S)(OC)SCn1nnc2ccccc2c1=O	YjeE inh inconclusive, ALOX15 inhib 12.6µM, ERK AVP inh 31.6µM (no result: Tau fil binding)
Cc1cc([P+](=O)O)c(C)n1-c1ccc(Br)cc1	none
CCOC(=O)c1c(C)n(Cc2ccco2)c2ccc(OC)cc12	none
CC(=O)Oc1ccc(/C=C/c2cc(OC(C)=O)cc(OC(C)=O)c2)cc1	none (no result: YjeE inh, DNA Pol III inh, Tau fil binding, Hsp90 Hop PPI)
CCS(=O)CCSP(=O)(OC)OC (stereo unspecified)	ERK AVP inh inconclusive (no result: YjeE inh, DNA Pol III inh, Tau fil binding, Hsp90 Hop PPI)
COc1ccc2c(c[n+](C)c3c4cc5c(cc4ccc23)OCO5)c1OC	ALOX15 inhib inconclusive, ERK AVP inh inconclusive, Tau fil binding 31.6µM
Clc1ccc(C(c2ccc(Cl)cc2)C(Cl)Cl)cc1	Hsp90 Hop PPI 31.6µM
Cc1nc2c(=O)n(C)c(=O)nc-2n(C)n1	none (no result: YjeE inh, DNA Pol III inh, ALOX15 inhib, ERK AVP inh, Tau fil binding, Hsp90 Hop PPI) | Hsp90-TPR2A inh active
CC1=NN=C(c2ccc(N)cc2)c2cc3c(cc2C1)OCO3	Tau fil binding 31.6µM!, Hsp90 Hop PPI inconclusive
CCOC(=O)C1CCN(/C=C2/C(=O)NC(=O)N(Cc3ccco3)C2=O)CC1	DNA Pol III inh 7.94µM
CC1(C)C(=O)C=C[C@@]2(C)C1CC(O)[C@]1(C)C2CC[C@@]2(C)C(c3ccoc3)OC(=O)C3O[C@]312 (stereo partly specified)	none (no result: YjeE inh, DNA Pol III inh, Tau fil binding, Hsp90 Hop PPI)
CN1CCC[C@@H]1c1cccnc1.O=C(O)c1ccccc1O.O=C([OH2+])c1ccccc1O.O=C([OH2+])c1ccccc1O.O=C([OH2+])c1ccccc1O.[Cu]	ALOX15 inhib 2.51µM
COc1c2c(cc3c1OCO3)CC[N+](C)=C2	none (no result: YjeE inh, DNA Pol III inh, Tau fil binding, Hsp90 Hop PPI)
CN1CC[C@@H]2CN3CCc4cccc(c43)[C@H]2C1	ALOX15 inhib 12.6µM
